In PubChem BioAssay AID1159580 (chemical genetic matrix, 2015):
Out of some 5,500 compounds screened, about 2,000 (36%) were called active. Another 18% or so got no clear call; they are omitted. Cut-off read from the data, not from the text of the source: active = normalized growth mostly below about 0.91 (no sharp cut-off); inconclusive = no clear call, values can overlap the other calls; inactive = mostly above about 0.92. The list shows a part of the results.

Experiment: chemical genetic growth profiling, strain panel (AID 1159580);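 note: tested at 20 µM; growth read once vehicle control cultures reached saturation at 30 °C; 1 = growth at the plate median or of vehicle wells; lower values mean less growth of the strain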
Conditions: S. cerevisiae deletion strains, growth OD

Measured: normalized growth

CCC(C)c1ccccc1NC(=O)c1cc2cccc([N+](=O)[O-])c2[nH]1 (stereo unspecified)
inactive: locus YAR019C, strain CDC15, active compounds read low 0.932 | locus YBL105C, strain PKC1, active compounds read low 0.914 | locus YBR135W, strain CKS1, active compounds read low 0.912 | locus YBR136W, strain MEC1, active compounds read low 0.923 | locus YBR160W, strain CDC28, active compounds read low 0.924 | locus YDL017W, strain CDC7, active compounds read low 0.928 | locus YDL028C, strain MPS1, active compounds read low 0.92 | locus YDL101C, strain DUN1, active compounds read low 0.949 | locus YDL108W, strain KIN28, active compounds read low 0.921 | locus YDL132W, strain cdc53, active compounds read low 0.896 | locus YDL214C, strain PRR2, active compounds read low 0.904 | locus YDR052C, strain DBF4, active compounds read low 0.965 | locus YDR054C, strain cdc34, active compounds read low 0.957 | locus YDR226W, strain ADK1, active compounds read low 0.936 | locus YDR477W, strain SNF1, active compounds read low 0.792 | locus YER123W, strain YCK3, active compounds read low 0.851 | locus YER133W, strain GLC7, active compounds read low 0.893 | locus YFL009W, strain cdc4, active compounds read low 0.906 | locus YFL029C, strain CAK1, active compounds read low 0.925 | locus YFR003C, strain YPI1, active compounds read low 0.93 | locus YFR019W, strain FAB1, active compounds read low 0.978 | locus YFR028C, strain CDC14, active compounds read low 0.967 | locus YGR040W, strain KSS1, active compounds read low 0.826 | locus YGR052W, strain FMP48, active compounds read low 0.867 | locus YGR092W, strain DBF2, active compounds read low 0.7 | locus YHR082C, strain KSP1, active compounds read low 0.905 | locus YHR205W, strain SCH9, active compounds read low 0.964 | locus YIL147C, strain SLN1, active compounds read low 0.916 | locus YJL128C, strain PBS2, active compounds read low 0.994 | locus YJL157C, strain FAR1, active compounds read low 0.884 | locus YJR016C, strain ILV3, active compounds read low 0.911 | locus YJR066W, strain TOR1 (second series), active compounds read low 0.905 | locus YJR066W, strain TOR1, active compounds read low 0.767 | locus YKL048C, strain ELM1, active compounds read low 0.912 | locus YKL067W, strain YNK1, active compounds read low 0.897 | locus YKL101W, strain HSL1, active compounds read low 0.83 | locus YKL193C, strain SDS22, active compounds read low 0.92 | locus YKL203C, strain TOR2, active compounds read low 0.783 | locus YLR133W, strain CKI1, active compounds read low 0.902 | locus YLR403W, strain SFP1, active compounds read low 0.859 | locus YML070W, strain DAK1, active compounds read low 0.846 | locus YMR001C, strain CDC5, active compounds read low 0.917 | locus YMR205C, strain PFK2 (second series), active compounds read low 0.894 | locus YMR277W, strain FCP1, active compounds read low 0.921 | locus YNL006W, strain LST8, active compounds read low 0.915 | locus YNL020C, strain ARK1, active compounds read low 0.905 | locus YNL161W, strain CBK1, active compounds read low 0.924 | locus YNL183C, strain NPR1, active compounds read low 0.774 | locus YNL207W, strain RIO2, active compounds read low 0.905 | locus YNL222W, strain SSU72, active compounds read low 0.917 | locus YNL307C, strain MCK1 (second series), active compounds read low 0.826 | locus YOL078W, strain AVO1, active compounds read low 0.924 | locus YOL136C, strain PFK27, active compounds read low 0.869 | locus YOR061W, strain CKA2, active compounds read low 0.818 | locus YOR119C, strain RIO1, active compounds read low 0.805 | locus YOR231W, strain MKK1, active compounds read low 0.631 | locus YOR329C, strain SCD5, active compounds read low 0.917 | locus YPL031C, strain PHO85, active compounds read low 0.832 | locus YPL153C, strain RAD53, active compounds read low 0.723 | locus YPL204W, strain HRR25, active compounds read low 0.834 | locus YPL209C, strain IPL1, active compounds read low 0.921 | locus YPR025C, strain CCL1, active compounds read low 0.919 | locus YPR106W, strain ISR1, active compounds read low 0.958 | locus YPR111W, strain DBF20, active compounds read low 0.99 | strain NNK1, active compounds read low 0.945 | strain TSCII, active compounds read low 0.911
active: locus YHR030C, strain SLT2, active compounds read low 0.543 | locus YHR079C, strain IRE1, active compounds read low 0.219 | locus YJL095W, strain BCK1, active compounds read low 0.266 | locus YLR113W, strain HOG1, active compounds read low 0.656 | locus YPL256C, strain CLN2, active compounds read low 0.785
